Several values for one entry are separate records, joined by “and”; a condition that tells them apart may be missing. Equal values may be shown once. Inconclusive results are not listed. More than one record can exist for a structure, and the calls need not agree. Activity calls are given as the source filed them.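 Rule for the calls, unless noted: active = normalized viability below 100% at a tested concentration; inactive = the rest.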
Columns and labels:
[1] = viability loss in pontine glioma line – cell-based, SU-DIPG-XVII, MIPE5.0, CellTiter-Glo, qHTS, dose response (AID 1347060; cut-off not given, nearly all actives have AC50 up to about 26 µM;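 for AC50: cells exposed to compound for 48 hours before viability readout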); details: CellTiter-Glo ATP luminescence
[2] = viability loss in pontine glioma line – cell-based, JHH-DIPG-1, MIPE4.0, CellTiter-Glo, qHTS, dose response (AID 1347062; cut-off not given, nearly all actives have AC50 up to about 27 µM;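 for AC50: cells exposed to compound for two days before readout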); details: JHH-DIPG-1 viability, CellTiter-Glo ATP luminescence
[3] = viability loss in pontine glioma line – cell-based, SU-DIPG-IV, MIPE4.0, CellTiter-Glo, qHTS, dose response (AID 1347063; cut-off not given, nearly all actives have AC50 up to about 30 µM;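 note: compound exposure lasted 48 hours before the viability readout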); details: CellTiter-Glo ATP luminescence
[4] = viability loss in pontine glioma line – cell-based, SU-DIPG-XIII, MIPE5.0, CellTiter-Glo, qHTS, dose response (AID 1347064; cut-off not given, nearly all actives have AC50 up to about 23 µM;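 for AC50: cells exposed to compound for 48 hours before the viability read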); details: CellTiter-Glo ATP luminescence
[5] = viability loss in pontine glioma line – cell-based, SU-DIPG-XXV, MIPE5.0, CellTiter-Glo, qHTS, dose response (AID 1347065; cut-off not given, nearly all actives have AC50 up to about 26 µM;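 note: cells exposed to compound for 48 hours before ATP readout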); details: CellTiter-Glo ATP luminescence
[6] = growth inhibition of DIPG cells – cell-based, MIPE4.0 library, CellTiter-Glo luminescence, qHTS (AID 1347066; cut-off not given, nearly all actives have AC50 up to about 30 µM;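 note: cells exposed to compound for 48 hours before readout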); details: SU-DIPG-VI viability, CellTiter-Glo ATP luminescence
[7] = viability loss with induced miR-34 in A549 – imaging, A549 dox-inducible miR-34, nuclei and caspase counts, primary screen (AID 1347080;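 active = compounds whose cell count with miR-34 switched on is under 0.7 times the count with it off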); details: A549 miR-34 inducible, Hoechst nuclei count, 48 h
[8] = compounds altering HSF1 focus formation in cells – imaging, Selleck Cancer Library (AID 1347162; in the data active = plate-normalised HSF1 focus index below about 0.46); details: human cells, HSF1 nuclear foci imaging, at 10 µM; SSMD: measured here: HSF1 foci SSMD mean; cell count: measured here: cell number; plate-normalised HSF1 focus index: stronger effect = lower value
[9] = MELAS cybrid and Rieske KO viability enhancers – cell-based, MELAS cybrids, Rieske KO mouse fibroblasts, CellTiter-Glo, primary screen (AID 1508586;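 active = mean z-score across replicates of 1.96 or higher in either the MELAS or the Rieske mutant cell line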;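 note: z relative to plate mean and SD of compound and empty wells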); details: low glucose
[10] = drug combination growth inhibition, ovarian cancer – cell-based, oncology-focused library, rucaparib conditional, profiling panel (AID 1508598); details: patient-derived ovarian cancer cells, CellTiter-Glo viability, 144 h, stronger effect = lower value
[11] = JHH-DIPG-1 glioma cell viability, MIPE5.0 library, CellTiter-Glo luminescence, qHTS (AID 1347067; cut-off not given, nearly all actives have AC50 up to about 26 µM;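 note: cells exposed to compound for 48 hours before readout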); details: JHH-DIPG-1 glioma viability, CellTiter-Glo ATP luminescence
[12] = growth inhibition of DIPG cells – cell-based, MIPE5.0 library, qHTS (AID 1347068; cut-off not given, nearly all actives have IC50 up to about 30 µM;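 for IC50: cells exposed to compound for 48 hours before viability readout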); details: SU-DIPG-XXV viability
[13] = stronger effect = lower value, cell number ratio, induced over uninduced
[14] = measured here: relative caspase fold change +Dox/-Dox
[15] = measured here: total cells with miR-34 induction, stronger effect = lower value
[16] = measured here: total cells without miR-34 induction
[17] = MELAS cybrid survival, CellTiter-Glo 48 h, stronger effect = higher value
[18] = Rieske KO mouse fibroblast survival, CellTiter-Glo 72 h
[19] = at 0.000305 µM, OCI-C5x cells, with rucaparib 10 µM, 100% = cells with rucaparib alone
[20] = at 0.000305 µM, OCI-C5x cells, without rucaparib
[21] = at 0.000305 µM, OCI-P5x cells, with rucaparib 20 µM, 100% = cells with rucaparib alone
[22] = at 0.000305 µM, OCI-P5x cells, without rucaparib
[23] = at 0.00122 µM, OCI-C5x cells, with rucaparib 10 µM, 100% = cells with rucaparib alone
[24] = at 0.00122 µM, OCI-C5x cells, without rucaparib
[25] = at 0.00122 µM, OCI-P5x cells, with rucaparib 20 µM, 100% = cells with rucaparib alone
[26] = at 0.00122 µM, OCI-P5x cells, without rucaparib
[27] = at 0.00488 µM, OCI-C5x cells, with rucaparib 10 µM, 100% = cells with rucaparib alone
[28] = at 0.00488 µM, OCI-C5x cells, without rucaparib
[29] = at 0.00488 µM, OCI-P5x cells, with rucaparib 20 µM, 100% = cells with rucaparib alone
[30] = at 0.00488 µM, OCI-P5x cells, without rucaparib
[31] = at 0.0195 µM, OCI-C5x cells, with rucaparib 10 µM, 100% = cells with rucaparib alone
[32] = at 0.0195 µM, OCI-C5x cells, without rucaparib
[33] = at 0.0195 µM, OCI-P5x cells, with rucaparib 20 µM, 100% = cells with rucaparib alone
[34] = at 0.0195 µM, OCI-P5x cells, without rucaparib
[35] = at 0.0781 µM, OCI-C5x cells, with rucaparib 10 µM, 100% = cells with rucaparib alone
[36] = at 0.0781 µM, OCI-C5x cells, without rucaparib
[37] = at 0.0781 µM, OCI-P5x cells, with rucaparib 20 µM, 100% = cells with rucaparib alone
[38] = at 0.0781 µM, OCI-P5x cells, without rucaparib
[39] = at 0.313 µM, OCI-C5x cells, with rucaparib 10 µM, 100% = cells with rucaparib alone
[40] = at 0.313 µM, OCI-C5x cells, without rucaparib
[41] = at 0.313 µM, OCI-P5x cells, with rucaparib 20 µM, 100% = cells with rucaparib alone
[42] = at 0.313 µM, OCI-P5x cells, without rucaparib
[43] = at 1.25 µM, OCI-C5x cells, with rucaparib 10 µM, 100% = cells with rucaparib alone
[44] = at 1.25 µM, OCI-C5x cells, without rucaparib
[45] = at 1.25 µM, OCI-P5x cells, with rucaparib 20 µM, 100% = cells with rucaparib alone
[46] = at 1.25 µM, OCI-P5x cells, without rucaparib
[47] = at 5 µM, OCI-C5x cells, with rucaparib 10 µM, 100% = cells with rucaparib alone
[48] = at 5 µM, OCI-C5x cells, without rucaparib
[49] = at 5 µM, OCI-P5x cells, with rucaparib 20 µM, 100% = cells with rucaparib alone
[50] = at 5 µM, OCI-P5x cells, without rucaparib

In the case of `CC(C)c1ccccc1Cc1cc(C(=O)Nc2ccc(S(=O)(=O)c3ccccc3C(C)(C)C)cc2)c(O)c(O)c1O`, the AC50 [1] is reported as 23.5 µM (active), the AC50 [2] is reported as 23.5 µM (active) and the AC50 [3] is reported as 23.5 µM (active). For the same molecule, the AC50 [4] was 20.9 µM (active), the AC50 [5] was 23.5 µM (active) and the AC50 [6] was 9.35 µM (active). The fold change [7, 13] was 0.928 (inactive), the fold change [7, 14] was 0.84 and the cell count [7, 15] was 2090. The cell count [7, 16] was 2260, the SSMD [8] was -1.79 and the cell count [8] was 7240. For the same molecule, the plate-normalised HSF1 focus index [8] was 0.912 (inactive), the z-score [9, 17] was 2.95 (active) and the z-score [9, 18] was -0.101. The viability [10, 19] was 105% (inactive), the viability [10, 20] was 115% (inactive) and the viability [10, 21] was 124% (inactive). The viability [10, 22] was 124% (inactive), the viability [10, 23] was 103% (inactive) and the viability [10, 24] was 119% (inactive). For the same molecule, the viability [10, 25] was 117% (inactive), the viability [10, 26] was 116% (inactive) and the viability [10, 27] was 113% (inactive). The viability [10, 28] was 116% (inactive), the viability [10, 29] was 117% (inactive) and the viability [10, 30] was 121% (inactive). For the same molecule, the viability [10, 31] was 110% (inactive), the viability [10, 32] was 109% (inactive) and the viability [10, 33] was 118% (inactive). The viability [10, 34] was 114% (inactive), the viability [10, 35] was 110% (inactive) and the viability [10, 36] was 111% (inactive). For the same molecule, the viability [10, 37] was 119% (inactive), the viability [10, 38] was 114% (inactive) and the viability [10, 39] was 101% (inactive). For the same molecule, the viability [10, 40] was 112% (inactive), the viability [10, 41] was 112% (inactive) and the viability [10, 42] was 110% (inactive). The viability [10, 43] was 106% (inactive), the viability [10, 44] was 118% (inactive) and the viability [10, 45] was 98.8% (active). The viability [10, 46] was 97.4% (active), the viability [10, 47] was 21.8% (active) and the viability [10, 48] was 90.4% (active). For the same molecule, the viability [10, 49] was 10.9% (active) and the viability [10, 50] was 21.5% (active).

With `O=C(O)c1ccccc1C(=O)Nc1ccc(-c2ccccc2)cc1` the outcome [1] was “inactive”, the outcome [2] was “inactive” and the outcome [3] was “inactive”. The outcome [4] was “inactive”, the outcome [5] was “inactive” and the outcome [11] was “inactive”. The outcome [12] was “inactive”.

For `CN(c1ncccc1CNc1nc(Nc2ccc3c(c2)CC(=O)N3)ncc1C(F)(F)F)S(C)(=O)=O`, the AC50 [1] was 5.25 µM (active), the AC50 [2] was 5.9 µM (active) and the AC50 [3] was 4.18 µM (active). For the same molecule, the AC50 [4] was 8.33 µM (active), the AC50 [5] was 3.72 µM (active) and the AC50 [11] was 8.33 µM (active). The IC50 [12] was 11.8 µM (active), the fold change [7, 13] was 0.847 (inactive) and 0.961 (inactive) and 0.946 (inactive) and the fold change [7, 14] was 0.469 and 1.06 and 0.671. The cell count [7, 15] was 1490 and 1380 and 1080, the cell count [7, 16] was 1760 and 1430 and 1140 and the SSMD [8] was -7.81. For the same molecule, the cell count [8] was 4390, the plate-normalised HSF1 focus index [8] was 0.528 (inactive) and the z-score [9, 17] was -0.34 (inactive) and -0.161 (inactive) and 2.09 (active). The z-score [9, 18] was -0.291 and -0.23 and -5.55, the viability [10, 19] was 100% (inactive) and the viability [10, 20] was 125% (inactive). For the same molecule, the viability [10, 21] was 105% (inactive), the viability [10, 22] was 110% (inactive) and the viability [10, 23] was 110% (inactive). For the same molecule, the viability [10, 24] was 111% (inactive), the viability [10, 25] was 110% (inactive) and the viability [10, 26] was 110% (inactive). For the same molecule, the viability [10, 27] was 106% (inactive), the viability [10, 28] was 130% (inactive) and the viability [10, 29] was 99.2% (active). The viability [10, 30] was 108% (inactive), the viability [10, 31] was 115% (inactive) and the viability [10, 32] was 122% (inactive). The viability [10, 33] was 106% (inactive), the viability [10, 34] was 106% (inactive) and the viability [10, 35] was 111% (inactive). The viability [10, 36] was 122% (inactive), the viability [10, 37] was 92.3% (active) and the viability [10, 38] was 101% (inactive). For the same molecule, the viability [10, 39] was 110% (inactive), the viability [10, 40] was 119% (inactive) and the viability [10, 41] was 90.8% (active). For the same molecule, the viability [10, 42] was 93.6% (active), the viability [10, 43] was 110% (inactive) and the viability [10, 44] was 110% (inactive). For the same molecule, the viability [10, 45] was 76.7% (active), the viability [10, 46] was 73.3% (active) and the viability [10, 47] was 13% (active). For the same molecule, the viability [10, 48] was 19.1% (active), the viability [10, 49] was 33.5% (active) and the viability [10, 50] was 24.3% (active).

Source: PubChem BioAssay
